Sampled rows, rich in hits. Any-hit rate of the full collection: about 11%.
Pf growth 96h = inhibits malaria parasite growth, 96 h; P. falciparum luciferase reporter growth, 96 h; Potency, µM (top dose mostly 28.7 µM), inactives show top-dose activity change, negative = inhibition, actives largely listed as inhibitors; 6.9% of 320,000 active; AID 504834; also: % is scaled to controls: 0 for no effect and ±100 for the full control effect
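Infected RBCs, 2% Hct / 0.05% parasitemia final; luciferase-reporter P. falciparum; cpd 96 h, 37 C, 5% CO2; luciferase detection reagent; luminescence.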
NS1 function inh = influenza NS1 inhibition. Potency, µM (doses to about 46.1 µM), for the others: at the top dose activity, positive = more growth. 0.4% of 270,000 active; calls by dose curve; also: actives are rising curves; nearly all actives have a fitted effect of over 50% in size
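Compounds were scored for reversing the slow growth caused by influenza A NS1 in S. cerevisiae, measured by optical density at 600 nm. Assay medium contained 2% galactose at pH 6.0; NS1-free yeast of the same strain were the positive control.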
Sm TGR block = inhibitors of Schistosoma mansoni thioredoxin glutathione reductase; Q962Y6; purified TGR, DTNB reduction, TNB absorbance 405 nm; Potency, µM (highest dose often 114 µM), for inactives: top-dose activity change, negative = inhibition, hits mostly inhibitors; 3% of 360,000 active; also: % is scaled to controls: 0 for no effect and ±100 for the full control effect; nearly all actives have a fitted effect of over 60% in size
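TGR 20 nM + NADPH 100 uM (dispensed conc.), cpd preinc 15 min RT; start with NADPH (500 uM addition) then DTNB (15 mM addition). Kinetic TNB absorbance, 405 nm filter. Four-parameter Hill fit across titration.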
AMA1 RON2 block = inhibitors of Plasmodium falciparum AMA1-RON2 interaction | AlphaScreen AMA1-biotinylated RON2 peptide binding | Potency, µM (doses to about 58.2 µM), for the others: at the top dose activity change, negative = inhibition, usual class: inhibitors | 0.2% of 360,000 active | AID 720542;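 also: 0% = vehicle wells and -100% = peptide control; nearly all actives have a fitted effect of over 45% in size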
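AMA1 (3D7) with his tag at 25 nM final met compounds first, then biotinylated RON2 peptide at 25 nM; detection used donor plus acceptor beads, 10 µg/mL apiece, read by AlphaScreen after 30 min at room temperature.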
Pf growth 48h = inhibits P. falciparum growth in the first generation, 48 h. 5.9% of 310,000 active. Potency, µM (doses to about 28.7 µM), inactives show at the top dose activity change, negative = inhibition, usual class: inhibitors. P. falciparum luciferase growth in erythrocytes, 48 h; also: % is scaled to controls: 0 for no effect and ±100 for the full control effect
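Firefly luciferase activity from engineered P. falciparum reports growth; inhibitors lower the luminescent signal. Cultures contained 2% hematocrit erythrocytes at 0.1% final parasitemia.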
The depositor's hits bear a star; [ ] = another dose, or the depositor's remark. Unless noted, calls follow the shape of the dose curve; as a rule, active = well fitted curve in the direction sought with a large enough effect; inconclusive = small, poorly fitted or top-dose-only effect, or another doubt; inactive = no such curve, though single readings can be large; an effect the other way counts as inactive or inconclusive. Potency is read from the fitted curve at half-maximal effect.

Screening Cc1ccccc1Nc1sc(C(=O)c2ccc(F)cc2)c(N)c1C(=O)NCCc1ccccc1 returned Sm TGR block -9.6%.
`CCCCCSc1nnc2c(n1)OC(CC)Nc1ccc(Br)cc1-2` (stereo unspecified) gave Sm TGR block -1.7%.
Screening COc1cc(S(=O)(=O)Nc2ccc3c(c2)C(=O)N(C)C3=O)ccc1NC(C)=O returned AMA1 RON2 block -3.2%.
Cc1ccc(NC(=O)C2CCCN2C(=O)OCc2ccccc2)c(O)c1 (stereo unspecified) was read as Pf growth 96h 5.22µM*, NS1 function inh 9.9%, Sm TGR block 1.9%, AMA1 RON2 block -2.3% and Pf growth 48h inconclusive.
Screening NNC(=O)Cn1c(-c2ccccc2)cc(=O)n2ncnc12 returned Pf growth 96h 3.0%, NS1 function inh 9.5%, Sm TGR block -1.4%, AMA1 RON2 block -1.1% and Pf growth 48h -11.9%.
`CCOc1ccc(CCNC(=O)c2cn(-c3ccc(OC)cc3)c(=O)c3ccccc23)cc1OCC` gave Sm TGR block -0.3%.
For COC(=O)c1sccc1S(=O)(=O)N1CCN(c2cccc(C)c2C)CC1 the results were Sm TGR block -5.5%.
CCCCCNC(=O)c1ccc2c(=O)n(CC3CCCO3)c(=O)[nH]c2c1 (stereo unspecified) was read as Pf growth 96h 8.6%, NS1 function inh 2.3%, Sm TGR block 10.2%, AMA1 RON2 block -1.2% and Pf growth 48h 1.31µM*.
Screening CCN(CC)S(=O)(=O)c1ccc(C(=O)N2CCN(CCN3C(=O)c4cccc5cccc(c45)C3=O)CC2)cc1 returned Pf growth 96h 2.94µM*, Sm TGR block -1.7% and Pf growth 48h inconclusive.
`CCOC(=O)Nc1ccc([N+](=O)[O-])cc1OC` gave AMA1 RON2 block -12.3%.
COc1ccc(OC)c(N2C(N)=NC(N)=NC23CCCC3)c1 was read as Pf growth 96h 4.6%, NS1 function inh 9.8%, Sm TGR block 0.0%, AMA1 RON2 block 11.5% and Pf growth 48h -12.3%.
For CCn1c(SCC(=O)c2ccc(NC(C)=O)c(OC)c2)nnc1-c1ccc(NS(C)(=O)=O)cc1 the results were Pf growth 96h 0.0%, NS1 function inh 4.5%, Sm TGR block 5.3%, AMA1 RON2 block -1.8%[2.32 µM] and Pf growth 48h -27.5%.
CCc1ccc2oc(=O)cc(CN3CCC(C)CC3)c2c1 was read as Pf growth 96h 2.94µM*, NS1 function inh 1.0%, Sm TGR block 4.2%, AMA1 RON2 block -9.7% and Pf growth 48h 1.31µM*.
COC(=O)c1cc(NC(=O)CN2C(=O)C(=O)N(C3CCCC3)C2=O)cc(C(=O)OC)c1 was read as Pf growth 96h -13.7%, Sm TGR block 2.0%, AMA1 RON2 block -13.4% and Pf growth 48h 4.2%.
For COc1ccc(OCC(=O)Nc2ccc3c(c2)nc(CCn2ccccc2=O)n3C)cc1 the results were Pf growth 96h 5.22µM*, NS1 function inh -6.5%, Sm TGR block 0.8%, AMA1 RON2 block 26.5% and Pf growth 48h inconclusive.
Cc1ccccc1CN1C(=O)C(O)(c2c[nH]c3ccccc23)c2cc(Cl)ccc21 (stereo unspecified) was read as Sm TGR block 10.1%.
CSc1cccc(NC(=O)CC(c2ccc(F)cc2)N2Cc3ccccc3C2=O)c1 (stereo unspecified) was read as Sm TGR block -1.5%.
O=C(NCCCOc1cccc(CN2CCCCC2)c1)c1ccc(Cl)c(Cl)c1 was read as Pf growth 96h 2.33µM*, NS1 function inh -12.1%, Sm TGR block -12.0%, AMA1 RON2 block -22.7% and Pf growth 48h inconclusive.
COc1ccc(OC)c(C2=NOC(C(=O)NCc3ccco3)C2)c1 (stereo unspecified) was read as Pf growth 96h -20.6%, NS1 function inh -0.9%, Sm TGR block 35.5µM* and AMA1 RON2 block -3.3%.
For COc1cc(S(=O)(=O)NCCCn2ccnc2)ccc1Cl the results were Pf growth 96h 10.8%, NS1 function inh 9.8%, Sm TGR block 0.0%, AMA1 RON2 block -1.9% and Pf growth 48h -2.8%.
For CC(=O)OCC1=C(C(=O)O)N2C(=O)C(NC(=O)c3ccc(F)cc3)C2SC1 (stereo unspecified) the results were Pf growth 96h 17.2%, Sm TGR block inconclusive, AMA1 RON2 block 11.2% and Pf growth 48h inconclusive.
Screening OCCCc1nc2n(n1)C(c1cccs1)C=C(c1ccc(Br)cc1)N2 (stereo unspecified) returned Pf growth 96h inconclusive, NS1 function inh 1.8%, Sm TGR block 25.1µM* and Pf growth 48h inconclusive.
`CCO[C@H]1OC(C(=O)N2CCN(Cc3ccc4c(c3)OCO4)CC2)=C[C@@H](c2ccc(Br)cc2)[C@@H]1CCCO` gave Pf growth 96h 5.22µM*, NS1 function inh -12.4%, Sm TGR block 1.3%, AMA1 RON2 block -26.2% and Pf growth 48h 10.4µM*.
Screening Cc1ccc(CN2CCN(Cc3cccc(-n4cccn4)c3)CC2CCO)cc1 (stereo unspecified) returned Pf growth 96h -32.5%, NS1 function inh -0.1%, Sm TGR block -15.0%, AMA1 RON2 block -2.4% and Pf growth 48h -20.5%.
For COc1cc(NC(=O)CCc2nnc3ccc(N4CCN(c5cccc(OC)c5)CC4)nn23)cc(OC)c1 the results were Pf growth 96h 3.29µM*, NS1 function inh 20.9%, Sm TGR block 0.8%, AMA1 RON2 block 5.3% and Pf growth 48h 2.4%.
Screening COc1ccc(N=C2SC(C(=O)N3CCN(c4ccc([N+](=O)[O-])cc4)CC3)CC(=O)N2C)cc1 (stereo unspecified) returned Pf growth 96h -17.6%, NS1 function inh -2.6%, AMA1 RON2 block -23.8% and Pf growth 48h 14.7µM*.
Screening CN(C)C(=O)Oc1ccc(Cl)c2cccnc12 returned Pf growth 96h 28.0%, Sm TGR block -0.9%, AMA1 RON2 block 10.4% and Pf growth 48h 2.4%.
Screening Cc1ccc(N2CC(NS(=O)(=O)c3cc(F)ccc3F)CC2=O)cc1C (stereo unspecified) returned Pf growth 96h inconclusive, Sm TGR block -6.0%, AMA1 RON2 block -12.1% and Pf growth 48h -9.3%.
O=C(NCC1CCCN(Cc2cccc(OCCO)c2)C1)c1ccc(F)cc1 (stereo unspecified) was read as Pf growth 96h inconclusive, NS1 function inh 2.0%, Sm TGR block 6.2%, AMA1 RON2 block -2.1% and Pf growth 48h 0.0%.
`O=C1CC(Cc2ccccc2)C(=O)N1Cc1ccco1` (stereo unspecified) gave Pf growth 96h 11.7µM*, NS1 function inh inconclusive, Sm TGR block 15.8µM*, AMA1 RON2 block 8.3% and Pf growth 48h inconclusive.
For CCOC(=O)C1=C(C)N=c2s/c(=C/c3ccc(OCC(=O)O)cc3)c(=O)n2C1c1cc(OC)c(OC)c(OC)c1 (stereo unspecified) the results were Pf growth 96h 0.738µM*, NS1 function inh inconclusive, Sm TGR block 2.1%, AMA1 RON2 block -24.9% and Pf growth 48h 1.04µM*.
`O=[N+]([O-])c1cc(C(F)(F)F)cc([N+](=O)[O-])c1Sc1n[nH]c(C(F)(F)F)n1` gave Pf growth 96h inconclusive, NS1 function inh -2.6%, Sm TGR block 0.2%, AMA1 RON2 block -6.9% and Pf growth 48h 5.22µM*.
For CCN(CC)C(=O)COc1ccc2c(c1)C(=O)CC(C)(C)O2 the results were Pf growth 96h 9.28µM*, Sm TGR block 0.5%, AMA1 RON2 block 3.7% and Pf growth 48h -13.1%.

Source: PubChem
